In PubChem BioAssay AID1159580 (chemical genetic matrix, 2015):
Values joined by “and” are separate entries in the source; they are usually repeats but may differ in a detail not shown here. Equal entries are not always repeated. Among all 5,500 compounds or so, about 2,000 (36%) were called active. Inconclusive results (about 18%) are left out. Rule as the data show it: active = normalized growth mostly below about 0.91 (no sharp cut-off); inconclusive = no clear call, values can overlap the other calls; inactive = mostly above about 0.92. Some of the results follow.

Assay: chemical genetic growth profiling, strain panel (AID 1159580);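 also: tested at 20 µM; growth read once vehicle control cultures reached saturation at 30 °C; 1 = growth at the plate median or of vehicle wells; lower values mean less growth of the strain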
Details: S. cerevisiae deletion strains, growth OD

Measured: normalized growth

C=C1C(C2(C)C=CC(=O)C(C)(C)C2CC(=O)OC)CC[C@@]2(C)[C@H](c3ccoc3)OC(=O)C3OC132 (stereo not given in full)
active: locus YGL253W, strain hxk2, stronger effect = lower value 0.91
inactive: locus YAL021C, strain ccr4, stronger effect = lower value 1.02 | locus YAL026C, strain drs2, stronger effect = lower value 0.97 | locus YAL030W, strain snc1, stronger effect = lower value 0.996 | locus YBL061C, strain skt5, stronger effect = lower value 0.988 | locus YBR009C, strain hhf1, stronger effect = lower value 1 | locus YBR021W, strain FUR4, stronger effect = lower value 1.03 | locus YBR023C, strain chs3, stronger effect = lower value 1 | locus YBR171W, strain sec66, stronger effect = lower value 0.954 | locus YBR229C, strain ROT2, stronger effect = lower value 0.957 | locus YBR231C, strain swc5, stronger effect = lower value 0.976 | locus YBR279W, strain paf1, stronger effect = lower value 0.999 | locus YCL011C, strain gbp2, stronger effect = lower value 1 | locus YCL016C, strain dcc1, stronger effect = lower value 1.03 | locus YCL029C, strain bik1, stronger effect = lower value 0.977 | locus YCL061C, strain MRC1, stronger effect = lower value 0.997 | locus YCL069W, strain vba3, stronger effect = lower value 0.986 | locus YCR088W, strain abp1, stronger effect = lower value 0.991 | locus YDL005C, strain med2, stronger effect = lower value 0.997 | locus YDL035C, strain GPR1, stronger effect = lower value 0.978 | locus YDL040C, strain nat1, stronger effect = lower value 0.992 | locus YDL074C, strain BRE1, stronger effect = lower value 0.969 | locus YDL101C, strain DUN1, stronger effect = lower value 0.987 | locus YDL185W, strain tfp1, stronger effect = lower value 0.956 | locus YDL192W, strain arf1, stronger effect = lower value 0.985 | locus YDR001C, strain nth1, stronger effect = lower value 0.992 | locus YDR069C, strain doa4, stronger effect = lower value 0.966 | locus YDR101C, strain arx1, stronger effect = lower value 0.97 | locus YDR137W, strain rgp1, stronger effect = lower value 0.976 | locus YDR159W, strain sac3, stronger effect = lower value 0.962 | locus YDR162C, strain NBP2, stronger effect = lower value 0.982 | locus YDR195W, strain ref2 0.976 | locus YDR297W, strain sur2, stronger effect = lower value 0.996 | locus YDR318W, strain mcm21, stronger effect = lower value 0.99 | locus YDR334W, strain swr1, stronger effect = lower value 0.966 | locus YDR335W, strain msn5, stronger effect = lower value 1 | locus YDR388W, stronger effect = lower value 0.977 | locus YDR392W, strain spt3, stronger effect = lower value 0.942 | locus YDR502C, strain sam2, stronger effect = lower value 0.979 | locus YEL003W, strain gim4, stronger effect = lower value 0.983 | locus YEL037C, strain rad23, stronger effect = lower value 0.989 | locus YEL061C, strain CIN8 (second series), stronger effect = lower value 0.982 | locus YEL061C, strain CIN8, stronger effect = lower value 0.995 | locus YER015W, strain faa2, stronger effect = lower value 0.996 | locus YER016W, strain bim1, stronger effect = lower value 0.989 | locus YER110C, stronger effect = lower value 0.981 | locus YER111C, strain swi4, stronger effect = lower value 0.972 | locus YER155C, strain BEM2 (second series), stronger effect = lower value 1.01 | locus YER155C, strain BEM2, stronger effect = lower value 0.995 | locus YER167W, strain BCK2, stronger effect = lower value 0.985 | locus YFR010W, strain ubp6, stronger effect = lower value 0.971 | locus YGL078C, strain dbp3, stronger effect = lower value 0.978 | locus YGL086W, strain mad1, stronger effect = lower value 1.01 | locus YGL167C, strain pmr1, stronger effect = lower value 0.989 | locus YGL173C, strain kem1, stronger effect = lower value 0.968 | locus YGL227W, strain vid30, stronger effect = lower value 0.999 | locus YGL240W, strain doc1, stronger effect = lower value 0.999 | locus YGL248W, strain PDE1, stronger effect = lower value 0.995 | locus YGR135W, strain pre9, stronger effect = lower value 1.02 | locus YGR229C, strain SMI1, stronger effect = lower value 0.998 | locus YGR252W, strain gcn5, stronger effect = lower value 0.984 | locus YHR013C, strain ard1, stronger effect = lower value 0.993 | locus YHR027C, strain rpn1, stronger effect = lower value 0.972 | locus YHR030C, strain SLT2, stronger effect = lower value 0.991 and 0.976 | locus YHR079C, strain IRE1 (second series), stronger effect = lower value 0.975 | locus YHR079C, strain IRE1, stronger effect = lower value 0.978 | locus YHR094C, strain hxt1, stronger effect = lower value 0.976 | locus YHR129C, strain ARP1, stronger effect = lower value 0.992 | locus YHR142W, strain chs7, stronger effect = lower value 1.02 | locus YHR200W, strain rpn10, stronger effect = lower value 0.968 | locus YIL066C, strain RNR3, stronger effect = lower value 0.974 | locus YIL073C, strain SPO22, stronger effect = lower value 0.994 | locus YIL125W, strain kgd1, stronger effect = lower value 0.978 | locus YIR030C, strain dcg1, stronger effect = lower value 0.977 | locus YJL092W, strain hpr5, stronger effect = lower value 0.973 | locus YJL095W, strain BCK1 (second series), stronger effect = lower value 0.979 | locus YJL095W, strain BCK1, stronger effect = lower value 1 and 0.987 | locus YJL115W, strain asf1, stronger effect = lower value 0.98 | locus YJL129C, strain trk1, stronger effect = lower value 0.961 | locus YJL134W, strain LCB3, stronger effect = lower value 0.983 | locus YJL154C, strain vps35, stronger effect = lower value 1.01 | locus YJL164C, strain tpk1, stronger effect = lower value 1.03 | locus YJL166W, strain qcr8, stronger effect = lower value 1 | locus YJL168C, strain set2, stronger effect = lower value 0.994 | locus YJL187C, strain SWE1 (second series), stronger effect = lower value 0.989 | locus YJR066W, strain TOR1, stronger effect = lower value 0.932 | locus YJR075W, strain HOC1, stronger effect = lower value 0.98 | locus YKL009W, strain mrt4, stronger effect = lower value 0.986 | locus YKL068W, stronger effect = lower value 0.989 | locus YKL085W, strain MDH1 (second series), stronger effect = lower value 1 | locus YKL085W, strain MDH1, stronger effect = lower value 1 | locus YKL160W, strain elf1, stronger effect = lower value 1.05 | locus YKR001C, strain vps1, stronger effect = lower value 0.992 | locus YKR026C, strain gcn3, stronger effect = lower value 0.981 | locus YKR091W, strain srl3, stronger effect = lower value 0.996 | locus YLL001W, strain dnm1, stronger effect = lower value 0.967 | locus YLL026W, stronger effect = lower value 0.984 | locus YLL041C, strain sdh2, stronger effect = lower value 0.975 | locus YLR027C, strain aat2, stronger effect = lower value 0.978 | locus YLR039C, strain RIC1, stronger effect = lower value 0.92 | locus YLR058C, strain SHM2, stronger effect = lower value 0.979 | locus YLR102C, strain apc9, stronger effect = lower value 0.983 | locus YLR113W, strain HOG1, stronger effect = lower value 0.991 | locus YLR221C, strain rsa3, stronger effect = lower value 0.978 | locus YLR258W, strain gsy2, stronger effect = lower value 1.02 | locus YLR262C, strain YPT6 (second series), stronger effect = lower value 0.983 | locus YLR262C, strain YPT6, stronger effect = lower value 0.933 | locus YLR268W, strain sec22, stronger effect = lower value 0.959 | locus YLR320W, strain mms22, stronger effect = lower value 1 | locus YLR342W, strain FKS1, stronger effect = lower value 0.993 | locus YLR357W, strain rsc2, stronger effect = lower value 0.978 | locus YLR370C, strain arc18, stronger effect = lower value 0.963 | locus YLR371W, strain rom2, stronger effect = lower value 0.972 | locus YLR384C, strain iki3, stronger effect = lower value 1 | locus YLR418C, strain cdc73, stronger effect = lower value 0.994 | locus YML016C, strain PPZ1, stronger effect = lower value 0.978 | locus YML032C, strain rad52, stronger effect = lower value 0.965 | locus YML120C, strain ndi1, stronger effect = lower value 1.02 | locus YML124C, strain tub3, stronger effect = lower value 0.988 | locus YMR058W, strain fet3, stronger effect = lower value 0.994 | locus YMR078C, strain ctf18, stronger effect = lower value 0.961 | locus YMR125W, strain sto1, stronger effect = lower value 0.992 | locus YMR129W, stronger effect = lower value 0.99 | locus YMR205C, strain PFK2, stronger effect = lower value 1 | locus YMR223W, strain ubp8, stronger effect = lower value 0.993 | locus YMR231W, strain pep5, stronger effect = lower value 0.973 | locus YMR263W, strain SAP30, stronger effect = lower value 0.972 | locus YMR307W, strain GAS1, stronger effect = lower value 1.16 | locus YNL067W, strain RPL9B, stronger effect = lower value 0.992 | locus YNL071W, strain lat1, stronger effect = lower value 0.999 | locus YNL153C, strain GIM3, stronger effect = lower value 0.982 | locus YNL183C, strain NPR1, stronger effect = lower value 0.968 | locus YNL209W, strain ssb2, stronger effect = lower value 1 | locus YNL233W, strain BNI4, stronger effect = lower value 1.02 | locus YNL248C, strain rpa49, stronger effect = lower value 0.938 | locus YNL250W, strain rad50, stronger effect = lower value 0.972 | locus YNL271C, strain bni1, stronger effect = lower value 0.976 | locus YNL298W, strain CLA4, stronger effect = lower value 0.976 | locus YNL307C, strain MCK1, stronger effect = lower value 0.982 | locus YNL322C, strain KRE1 (second series), stronger effect = lower value 0.992 | locus YNR049C, strain mso1, stronger effect = lower value 0.988 | locus YNR052C, strain pop2, stronger effect = lower value 0.984 | locus YOL012C, strain htz1 1.19 | locus YOL147C, strain pex11, stronger effect = lower value 0.979 | locus YOR001W, strain rrp6, stronger effect = lower value 0.936 | locus YOR061W, strain CKA2, stronger effect = lower value 0.956 | locus YOR069W, strain VPS5, stronger effect = lower value 0.994 | locus YOR070C, strain gyp1, stronger effect = lower value 0.993 | locus YOR080W, strain dia2, stronger effect = lower value 0.976 | locus YOR083W, strain WHI5, stronger effect = lower value 1.06 | locus YOR106W, strain vam3, stronger effect = lower value 1.06 | locus YOR136W, strain idh2, stronger effect = lower value 0.976 | locus YOR144C, strain elg1, stronger effect = lower value 0.98 | locus YOR184W, strain ser1, stronger effect = lower value 0.953 | locus YOR231W, strain MKK1, stronger effect = lower value 0.996 | locus YOR265W, strain rbl2, stronger effect = lower value 0.991 | locus YOR270C, strain vph1, stronger effect = lower value 0.87 | locus YOR290C, strain snf2, stronger effect = lower value 1.05 | locus YOR316C, strain cot1, stronger effect = lower value 0.981 | locus YPL051W, strain arl3, stronger effect = lower value 0.959 | locus YPL078C, strain atp4, stronger effect = lower value 1.05 | locus YPL106C, strain sse1, stronger effect = lower value 1.04 | locus YPL240C, strain hsp82, stronger effect = lower value 0.976 | locus YPL241C, strain CIN2, stronger effect = lower value 0.986 | locus YPL256C, strain CLN2, stronger effect = lower value 0.995 | locus YPR119W, strain clb2, stronger effect = lower value 0.98 | locus YPR141C, strain kar3, stronger effect = lower value 0.985 | locus YPR163C, strain tif3, stronger effect = lower value 0.983 | locus YPR167C, strain met16, stronger effect = lower value 0.983 | strain wtn01, stronger effect = lower value 0.956
